Test results published in PubChem BioAssay.

The compounds below were run against NADPH oxidase 5 (Homo sapiens) (UniProt Q96PH1) (assay: compounds shifting NOX5 Amplex Red fluorescence – cell-based, HEK293-NOX5, NOX inhibitor project, primary screen (AID 1161)). Details: HEK293-NOX5, ionomycin, 45 min, higher = more signal.
Chain of NADPH oxidase 5 (Homo sapiens) (Q96PH1 whole entry, looked up): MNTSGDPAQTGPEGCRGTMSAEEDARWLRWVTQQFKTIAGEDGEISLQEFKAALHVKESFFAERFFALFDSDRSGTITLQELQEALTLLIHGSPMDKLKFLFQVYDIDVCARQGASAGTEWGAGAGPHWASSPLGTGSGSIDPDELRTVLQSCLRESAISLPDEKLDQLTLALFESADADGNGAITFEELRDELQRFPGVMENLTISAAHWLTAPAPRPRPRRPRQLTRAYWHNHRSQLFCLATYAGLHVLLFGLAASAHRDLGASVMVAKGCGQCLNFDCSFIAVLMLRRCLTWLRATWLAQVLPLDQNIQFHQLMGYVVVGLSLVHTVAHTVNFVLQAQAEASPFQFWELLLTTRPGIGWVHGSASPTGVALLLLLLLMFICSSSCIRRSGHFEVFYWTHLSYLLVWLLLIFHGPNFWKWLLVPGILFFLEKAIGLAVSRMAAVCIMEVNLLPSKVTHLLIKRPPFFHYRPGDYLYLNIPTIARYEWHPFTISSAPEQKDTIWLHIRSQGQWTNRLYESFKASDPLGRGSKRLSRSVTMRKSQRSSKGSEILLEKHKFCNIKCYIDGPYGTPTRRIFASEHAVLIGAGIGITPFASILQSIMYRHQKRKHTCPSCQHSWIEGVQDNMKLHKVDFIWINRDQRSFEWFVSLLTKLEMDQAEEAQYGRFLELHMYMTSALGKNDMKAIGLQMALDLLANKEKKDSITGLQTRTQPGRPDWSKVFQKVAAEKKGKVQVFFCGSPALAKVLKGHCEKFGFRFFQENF
Compound CC(C)N1C(=O)C[C@@](C(=O)NCCCN(C)C)(c2ccc([N+](=O)[O-])cc2)[C@H]1c1ccc(CO)cc1 has a z-score of -0.00257.
CCOc1cc(C(O)C2C=CC3C(=O)N(c4ccccc4)C(=O)C3N2Nc2ccc(C#N)cc2)ccc1O (stereo not given) gave a z-score of -4.31.
Compound CN(C)C(=O)[C@@]1(Cc2ccccc2CN=[N+]=[N-])N=C(c2ccc(OCCCO)cc2)O[C@H]1c1ccccc1CN=[N+]=[N-] has a z-score of 2.09.
Work on C=CC[C@]1(C(=O)O)COC(c2ccc(OCCCO)cc2)=N1 yielded a z-score of 1.09.
Work on C=CCC(OC(C)=O)[C@@H]1[C@@H](N(Cc2cccc3ccccc23)C(=O)Cc2ccc(OC)cc2)c2cc(OCCCO)ccc2N1C(=O)c1ccc2ccccc2n1 (stereo not given in full) yielded a z-score of -1.25.
With CCOC(=O)C[C@H]1[C@H](OC(=O)Cc2ccc3c(c2)OCO3)[C@@H](NC(=O)CC(C)C)c2cc(OCCCO)ccc2N1C(=O)Cc1ccc(OC)cc1 the z-score was 1.15.
For [N-]=[N+]=NCc1ccccc1C[C@@]1(C(=O)NCc2ccccc2)N=C(c2ccc(OCCCO)cc2)O[C@@H]1c1ccccc1N=[N+]=[N-], the z-score was -1.22.
O=C1C2C=CC(C(O)c3ccc(F)cc3)N(n3cnnc3)C2C(=O)N1Cc1ccccc1 (stereo not given) showed a z-score of -4.43.
Compound NC(=O)NCC#Cc1ccc2c(c1)[C@]1(C(=O)N2)[C@H](C(=O)NC[C@H](O)c2ccccc2)[C@H]2C(=O)O[C@H](c3ccccc3)[C@H](c3ccccc3)N2[C@@H]1c1ccc(OCCO)cc1 has a z-score of 0.737.
With O=C1O[C@H](c2ccccc2)[C@H](c2ccccc2)N2[C@H]1[C@@H](C(=O)N1CCN(c3ncccn3)CC1)[C@]1(C(=O)Nc3ccc(C#CC4(O)CCCCCC4)cc31)[C@H]2c1ccc(OCCO)cc1 the z-score was 1.35.
